Screening results (PubChem)
Hits are enriched below; roughly 12% of the tested compounds scored in any of these assays.
HP1b chromo inh = inhibitors of HP1-beta chromodomain binding to methylated histone tails | 0.56% of 390,000 active | AlphaScreen HP1-beta / biotin-H3K9me3 peptide binding | Potency, µM (top dose mostly 114 µM), inactives show at the top dose activity change, negative = inhibition, most hits filed as inhibitors | P83916; note: nearly all actives have a fitted effect of over 70% in size
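HP1-beta protein (50 nM final) preincubated 30 min at room temperature with biotinylated H3(1-18)K9me3 peptide (50 nM) in PBS pH 7.4, 0.01% Tween-20, then compound added for 30 min. AlphaScreen streptavidin donor/nickel chelate acceptor beads (10 ug/mL final), 30 min dark, luminescence read.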
JMJD2A Tudor = inhibitors of human JMJD2A Tudor domain; Potency, µM (titrated, usually from 114 µM), for inactives: top-dose activity change, negative = inhibition, most hits filed as inhibitors; AlphaScreen JMJD2A-Tudor / H3K4me3 peptide binding; AID 504339; O75164; 4.4% of 390,000 active; note: % is set by controls: 0 for no effect and ±100 for the full control effect; nearly all actives have a fitted effect of over 50% in size
BAZ2B inh = inhibitors of human BAZ2B bromodomain; Q9UIF8; AlphaScreen BAZ2B-H3K14Ac peptide displacement; Potency, µM (series often up to 114 µM), for the others: at the top dose activity change, negative = inhibition, most hits filed as inhibitors; 4.4% of 360,000 active; AID 504333; note: % is set by controls: 0 for no effect and ±100 for the full control effect; nearly all actives have a fitted effect of over 60% in size
Target sequence (Q9UIF8 whole entry, looked up): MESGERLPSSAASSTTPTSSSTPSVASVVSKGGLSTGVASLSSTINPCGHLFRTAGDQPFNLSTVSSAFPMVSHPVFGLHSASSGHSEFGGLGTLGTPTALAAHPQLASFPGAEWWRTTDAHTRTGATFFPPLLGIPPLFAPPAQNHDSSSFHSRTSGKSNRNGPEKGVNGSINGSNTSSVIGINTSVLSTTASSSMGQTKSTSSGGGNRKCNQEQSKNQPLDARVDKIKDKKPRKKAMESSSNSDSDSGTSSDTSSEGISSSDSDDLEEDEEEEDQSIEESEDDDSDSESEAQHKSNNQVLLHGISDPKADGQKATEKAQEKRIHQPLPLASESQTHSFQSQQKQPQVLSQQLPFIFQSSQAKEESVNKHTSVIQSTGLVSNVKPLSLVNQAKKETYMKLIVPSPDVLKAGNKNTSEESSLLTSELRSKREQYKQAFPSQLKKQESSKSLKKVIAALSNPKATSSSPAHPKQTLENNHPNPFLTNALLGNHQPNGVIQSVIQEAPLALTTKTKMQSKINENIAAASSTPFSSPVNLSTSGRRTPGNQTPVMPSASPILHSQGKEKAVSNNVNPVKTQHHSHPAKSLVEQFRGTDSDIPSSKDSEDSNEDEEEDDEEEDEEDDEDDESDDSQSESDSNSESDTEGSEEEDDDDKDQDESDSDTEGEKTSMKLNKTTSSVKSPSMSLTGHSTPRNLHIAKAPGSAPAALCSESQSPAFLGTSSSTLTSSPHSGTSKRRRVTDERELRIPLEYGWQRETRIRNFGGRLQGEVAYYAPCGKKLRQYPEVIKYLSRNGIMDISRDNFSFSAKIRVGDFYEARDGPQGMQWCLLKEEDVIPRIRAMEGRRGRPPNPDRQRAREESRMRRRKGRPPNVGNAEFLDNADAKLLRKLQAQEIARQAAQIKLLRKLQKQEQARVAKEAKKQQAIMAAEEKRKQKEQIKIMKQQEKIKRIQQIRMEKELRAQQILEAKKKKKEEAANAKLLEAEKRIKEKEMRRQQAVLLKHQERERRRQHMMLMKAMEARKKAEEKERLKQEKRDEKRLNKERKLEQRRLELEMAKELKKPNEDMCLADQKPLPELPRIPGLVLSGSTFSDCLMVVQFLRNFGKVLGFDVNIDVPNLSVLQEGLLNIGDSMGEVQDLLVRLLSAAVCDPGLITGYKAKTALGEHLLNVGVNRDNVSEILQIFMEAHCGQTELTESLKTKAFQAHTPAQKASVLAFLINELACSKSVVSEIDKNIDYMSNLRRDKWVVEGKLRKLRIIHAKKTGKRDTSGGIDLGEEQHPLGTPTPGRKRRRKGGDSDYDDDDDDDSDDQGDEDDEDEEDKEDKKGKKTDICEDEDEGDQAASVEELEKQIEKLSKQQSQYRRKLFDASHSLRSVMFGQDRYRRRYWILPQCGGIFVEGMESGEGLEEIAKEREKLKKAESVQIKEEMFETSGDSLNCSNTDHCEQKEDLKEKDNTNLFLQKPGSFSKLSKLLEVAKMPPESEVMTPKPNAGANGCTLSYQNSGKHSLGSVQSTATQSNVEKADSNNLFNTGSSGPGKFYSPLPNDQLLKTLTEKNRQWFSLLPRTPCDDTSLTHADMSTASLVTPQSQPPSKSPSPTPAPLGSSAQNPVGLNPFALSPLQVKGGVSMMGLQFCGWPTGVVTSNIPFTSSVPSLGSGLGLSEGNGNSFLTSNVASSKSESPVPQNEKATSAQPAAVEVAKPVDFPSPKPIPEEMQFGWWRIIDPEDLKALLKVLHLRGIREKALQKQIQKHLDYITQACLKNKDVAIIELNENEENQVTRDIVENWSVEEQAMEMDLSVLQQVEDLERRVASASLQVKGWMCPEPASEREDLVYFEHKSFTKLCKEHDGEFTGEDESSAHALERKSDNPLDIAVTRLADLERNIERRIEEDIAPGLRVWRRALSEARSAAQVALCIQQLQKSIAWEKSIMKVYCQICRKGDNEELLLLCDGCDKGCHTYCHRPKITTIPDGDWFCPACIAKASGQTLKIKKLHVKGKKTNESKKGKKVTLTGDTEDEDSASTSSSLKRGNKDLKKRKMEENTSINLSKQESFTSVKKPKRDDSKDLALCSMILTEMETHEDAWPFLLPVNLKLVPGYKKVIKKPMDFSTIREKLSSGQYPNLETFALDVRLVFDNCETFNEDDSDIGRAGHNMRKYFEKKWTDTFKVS
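BAZ2B 50 nM plus b-H3(5-23)K14Ac 50 nM, PBS pH 7.4/0.01% Tween-20, 30 min RT; compound added (max 110 uM), 30 min RT; streptavidin donor/Ni-chelate acceptor beads 10 ug/mL final, 20 min dark; AlphaScreen read.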
Sfp PPTase inh = inhibitors of Bacillus subtilis Sfp phosphopantetheinyl transferase | Q9F4F7 | Biochemical Sfp PPTase activity, qHTS | Potency, µM, inactives show largest response in the series, negative = inhibition, actives largely listed as inhibitors | 3.5% of 310,000 active | AID 1490;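 note: the enzyme is Sfp with the accession as filed and its product quenches rhodamine fluorescence; 0% = enzyme reaction without inhibitor and -100% = no enzyme wells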
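Sfp 15 nM + cpd, 15 min RT; start w/ rhodamine-CoA 5 uM, BHQ-2-YbbR 12.5 uM (final); 50 mM Hepes pH 7.6, 10 mM MgCl2, 0.01% NP-40, 0.01% BSA; read 525/598 nm at 0 and 30 min.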
G9a block = G9a (human) methyltransferase inhibition | G9a H3K9 monomethylation, AlphaScreen, 2 h | Potency, µM (doses to about 102 µM), without a hit: top-dose activity, negative = inhibition, actives largely listed as inhibitors | 8.8% of 350,000 active | Q96KQ7 | AID 504332; note: % is set by controls: 0 for no effect and ±100 for the full control effect; nearly all actives have a fitted effect of over 75% in size
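Using a bead-based AlphaScreen, monomethylated H3K9 product from 2 h room-temperature reactions (G9a 20 nM, peptide 500 nM, SAM 20 uM) was detected with 0.5 ug/mL rabbit anti-H3K9me1 antibody.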
* hit, by the source's call; ? = inconclusive; / = no result given; [ ] = another dose, or the depositor's remark. Calls come from the whole dose curve; as a rule, active = well fitted curve in the direction sought with a large enough effect; inconclusive = small, poorly fitted or top-dose-only effect, or another doubt; inactive = no such curve, though single readings can be large; an effect the other way counts as inactive or inconclusive. Potency is the fitted concentration of half-maximal effect.

SMILES	HP1b chromo inh	JMJD2A Tudor	BAZ2B inh	Sfp PPTase inh	G9a block
COc1ccc(-c2nn(-c3ccccc3)cc2C(=O)NC(=S)NNC(=O)c2ccncc2)cc1	?	?	-15%	13%	32µM*
Oc1ccc2oc3c(c2c1/C=N/n1cnnc1)CCCC3	29%	-12%	/	9%	?
COc1ccc(-c2nn(-c3ccccc3)cc2/C=N/Nc2cccc(C(=O)O)c2)cc1	16%	?	-37%	7%	22µM*
COc1ccc(-n2nnc(-c3nc(-c4cccs4)no3)c2N)cc1OC	8%	-27%	-12%	/	2%[59 µM]
COc1cccc2sc(N(CCCN(C)C)C(=O)c3ccc(S(=O)(=O)N4CCCc5ccccc54)cc3)nc12	-10%	?	40µM*	?	/
COc1ccc(C2=[N+](C)CCn3cccc32)c(OC)c1	?	18µM*	-34%	18%	7.1µM*
COc1ccccc1-c1noc(-c2ccc(NC3CCCC3)c([N+](=O)[O-])c2)n1	44%	-6%	0%	/	-2%[59 µM]
CCOc1ccc(CCNC(=O)C2CCN(C(=O)N(C)C)CC2)cc1OCC	10%	89µM*	2%	9%	-6%[59 µM]
Cc1ccccc1OCCCCCCN1CCNCC1	-4%	-27%	/	/	/
Cc1ccc(C(=O)N/C(=C\c2cccs2)C(=O)NCCCn2ccnc2)cc1C	13%	?	50µM*	4%	12%
CCc1ccc(OCc2cccc(C(=O)N/N=C\c3cnn(C)c3C)c2)cc1	27%	?	-34%	7%	/
CCCCn1c(N)c(N(CCOC)C(=O)c2cc3c(s2)CCCCC3)c(=O)[nH]c1=O	6%	-14%	-10%	/	-27%
CCOC(=O)c1ccc(NC(=O)CCC(=O)N2Cc3ccccc3Oc3ncccc32)cc1	26%	-18%	5%[57.1 µM]	/	-2%[59 µM]
CCOc1ccc(OCC(=O)NCCS(=O)(=O)N2CCN(c3cccc(Cl)c3)CC2)cc1	5%	-9%	-3%	/	-4%[59 µM]
COc1cccc(CNC(=O)c2c(C)oc3nc(C)nc(N4CCOCC4)c23)c1	31%	-4%	10%[57.1 µM]	/	-1%[59 µM]
COc1ccccc1CNC(=O)CN1C(=O)N(C)C2(CCCCC2)C1=O	35%	5%	-1%	/	20%[12.7 µM]
COC(=O)c1cn(C)c2ccc(S(=O)(=O)N3CCCC3)cc2c1=O	6%	-16%	?	-24%	50µM*
COc1cc(/C=C/c2ccc3cccc(O)c3n2)cc(Cl)c1OC	26%	-22%	?	50µM*	11%
CCNC(=O)COC(=O)C1CCN(S(=O)(=O)c2ccc3c(c2)OCCO3)CC1	11%	-10%	-4%	/	-8%
COC(=O)c1ccc(NC(=S)NCCCn2ccnc2)cc1	4%	-23%	79µM*	13%	-10%
Cc1c(P(=S)(c2ccccc2)c2ccccc2)c2ccccc2n1Cc1ccccc1	/	-6%	/	/	/
CCOc1ccc(NC(=S)Nc2cccc3cnccc23)cc1	-11%	-13%	-14%	?	?
Cn1cc(S(=O)(=O)c2cccc(Cl)c2)c(=O)c2cc(F)c(N3CCCCCC3)cc21	8%	-10%	3%	/	7%[59 µM]
CC(C)(C)NC(=O)Nc1ccc(Cn2cc(C(F)(F)F)ccc2=O)cc1	-5%	32µM*	2%	17%	8%
Cc1cccc(-n2ncc3c(N4CCN(c5ccccc5)CC4)ncnc32)c1	108%	16µM*	-7%	/	-3%[59 µM]
SMILES	HP1b chromo inh	JMJD2A Tudor	BAZ2B inh	Sfp PPTase inh	G9a block
CC(C)C1=Nc2cccc3cccc(c23)N1	-7%	-16%[57.1 µM]	?	35µM*	28µM*
CC(C)=CC(=O)O[C@@H]1Cc2cc3ccc(=O)oc3cc2OC1(C)C	36%	-10%	-5%	/	18%[2.33 µM]
CCOc1ccc(N2CC(NC(=O)c3ccco3)CC2=O)cc1 (centres undefined)	23%	4%	4%	/	21%[59 µM]
CCN1CCOC(=O)C1CC(=O)Nc1cc(C)ccc1OC (centres undefined)	20%	-17%	-5%	/	10µM*
CC(C)c1ccc(NC(=O)[C@H](NC(=O)[C@@H]2Cc3ccccc3CN2)c2ccccc2)cc1	48%	-18%	-28%	-15%	45µM*
COc1ccc(-c2c(C)nn3c(C(F)(F)F)cc(C)nc23)cc1OC	7%	?	-32%	/	-33%[59 µM]
Cc1nn(-c2cccc(Cl)c2)c2c1C(c1ccncc1)C(C#N)=C(N)O2 (centres undefined)	?	79µM*	40µM*	-9%	?
O=C(C1COc2ccccc2O1)N(Cc1cccnc1)c1nc2ccc(Cl)cc2s1 (centres undefined)	-1%	-15%	-16%	/	-1%[59 µM]
COc1ccc(C(=O)Nc2ccc(N3CCOCC3)cc2)cc1S(=O)(=O)NC1CCCC1	8%	-25%	-29%	6%	32µM*
Cc1cccc(C(=O)OCC(=O)NCc2ccco2)c1	-26%	?	?	/	-7%[59 µM]
COCCNC(=O)c1ccc(Cn2c(=S)[nH]c3cc4c(cc3c2=O)OCO4)cc1	38%	28µM*	-29%	3%	?
Cc1cc(OCc2cc(C(=O)N(C)CCCN3CCOCC3)no2)cc(C)c1Cl	19%	89µM*	-18%	-8%	-3%
O=C(CCS(=O)(=O)c1ccccc1)N(CCCN1CCOCC1)c1nc2ccc(F)cc2s1	37%	-18%	3%	/	22µM*
Cn1c(=O)c2c(ncn2CC(=O)Nc2cccc(S(=O)(=O)Nc3ccccc3F)c2)n(C)c1=O	?	-2%	-4%	56µM*	/
O=[N+]([O-])c1cc(F)c2cccnc2c1O	11%	10µM*	11µM*	?	8.9µM*
COc1ccc(-c2ccc(SCC(=O)NCc3ccco3)nn2)cc1	17%	0%	-6%	6%	17%[59 µM]
CC(SCc1cn2cc(Cl)ccc2n1)C(=O)O (centres undefined)	0%	50µM*	-24%	-1%	?
Cc1[nH]c2ccccc2c1C=NNC(=O)c1cc(-c2cccnc2)nc2ccccc12	29%	-11%	/	/	/
CCOc1ccc(-n2nnnc2SCC(=O)c2ccccc2)cc1	55%	4%	6%	1%	-4%
Cc1c(Cl)cccc1NC(=O)CCN1C(=O)NC(C)(C)C1=O	49%	2%	-5%	/	50µM*
CC(C)CNC(=O)C(=O)NCC1OCCN1S(=O)(=O)c1cccs1 (centres undefined)	31%	-5%	/	/	/
C=CCNc1c2c(nc3ncnn13)CC(C)CC2 (centres undefined)	41%	1%	-5%	8%	-4%
O=C(NC1CCSc2ccccc21)c1ccc(C(F)(F)F)cc1 (centres undefined)	11%	-7%	-19%	26%	-10%
S=c1[nH]nc(C2CCCCC2)n1/N=C/c1cccc(Br)c1	41%	3%	3%	15%	79µM*
